Assay results taken from PubChem BioAssay (NCATS).
Values joined by “and” are separate entries in the source; they are usually repeats but may differ in a detail not shown here. Identical values can stand only once. Results filed as inconclusive are left out. Active and inactive are the calls of the source. Unless noted, calls follow the shape of the dose curve; as a rule, active = well fitted curve in the direction sought with a large enough effect; inconclusive = small, poorly fitted or top-dose-only effect, or another doubt; inactive = no such curve, though single readings can be large; an effect the other way counts as inactive or inconclusive.

Experiments:
[1] = molecular target: Cytochrome P450 1A2 (Homo sapiens) (UniProt P05177); experiment: p450-cyp1a2 (AID 410; calls by dose curve;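 also: -100% = full effect of reference inhibitor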)
Sequence of Cytochrome P450 1A2 (Homo sapiens) (P05177 whole entry, looked up): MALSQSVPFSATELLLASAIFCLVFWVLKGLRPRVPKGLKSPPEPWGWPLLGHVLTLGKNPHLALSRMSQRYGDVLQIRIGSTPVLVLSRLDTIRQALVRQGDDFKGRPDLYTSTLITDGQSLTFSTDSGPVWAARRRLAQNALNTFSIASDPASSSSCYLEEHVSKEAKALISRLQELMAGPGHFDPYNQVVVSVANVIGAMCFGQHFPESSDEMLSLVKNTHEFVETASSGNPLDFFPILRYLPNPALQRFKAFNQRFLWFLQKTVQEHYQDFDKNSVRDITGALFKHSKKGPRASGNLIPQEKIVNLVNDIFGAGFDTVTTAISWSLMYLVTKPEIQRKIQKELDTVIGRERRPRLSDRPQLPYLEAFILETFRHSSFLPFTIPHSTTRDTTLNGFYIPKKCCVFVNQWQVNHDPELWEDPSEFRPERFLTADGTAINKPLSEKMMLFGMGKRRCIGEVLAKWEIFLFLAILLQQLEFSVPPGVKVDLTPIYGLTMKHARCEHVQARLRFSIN
Method in brief: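 Human CYP1A2 (20nM) demethylated Luciferin-ME at its Km (100uM) in 100mM KPO4. After 10 min compound preincubation, NADPH regeneration ran the reaction 60 min at room temperature. Luciferin was read by luminescence, normalized to 57 uM furafylline.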

[2] = NFAT Signaling Pathway (AID 444; active = well fitted curve in either direction with a large enough effect, not every such curve was filed as active;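 also: carbachol stimulus at about its EC50 of 1 µM final; % is scaled to controls: 0 for no effect and ±100 for the full control effect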); conditions: Jurkat NFAT-bla M1, carbachol, beta-lactamase ratio, 5 h; at 38 µM (top of the series)
Method in brief: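 Read-out: CCF4 FRET ratio (460 nm/530 nm) after 1 h RT dye loading, used for %activity and AC50 from titration series. Cells: Jurkat NFAT-β-lactamase/M1 line, treated with compound plus 1 uM carbachol for 5 h, 37 °C.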

[3] = molecular target: Glucocorticoid receptor (Homo sapiens) (UniProt P04150); experiment: GR-GFP Redistribution (AID 450;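 active = compounds whose dose series gives a full or clear partial fitted curve of increased nuclear translocation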; also: potency is read from the fitted curve at half-maximal effect); conditions: U2OS GR-GFP nuclear translocation, laser cytometry, 2 h
Sequence of Glucocorticoid receptor (Homo sapiens) (P04150 whole entry, looked up, the tested form may be a part): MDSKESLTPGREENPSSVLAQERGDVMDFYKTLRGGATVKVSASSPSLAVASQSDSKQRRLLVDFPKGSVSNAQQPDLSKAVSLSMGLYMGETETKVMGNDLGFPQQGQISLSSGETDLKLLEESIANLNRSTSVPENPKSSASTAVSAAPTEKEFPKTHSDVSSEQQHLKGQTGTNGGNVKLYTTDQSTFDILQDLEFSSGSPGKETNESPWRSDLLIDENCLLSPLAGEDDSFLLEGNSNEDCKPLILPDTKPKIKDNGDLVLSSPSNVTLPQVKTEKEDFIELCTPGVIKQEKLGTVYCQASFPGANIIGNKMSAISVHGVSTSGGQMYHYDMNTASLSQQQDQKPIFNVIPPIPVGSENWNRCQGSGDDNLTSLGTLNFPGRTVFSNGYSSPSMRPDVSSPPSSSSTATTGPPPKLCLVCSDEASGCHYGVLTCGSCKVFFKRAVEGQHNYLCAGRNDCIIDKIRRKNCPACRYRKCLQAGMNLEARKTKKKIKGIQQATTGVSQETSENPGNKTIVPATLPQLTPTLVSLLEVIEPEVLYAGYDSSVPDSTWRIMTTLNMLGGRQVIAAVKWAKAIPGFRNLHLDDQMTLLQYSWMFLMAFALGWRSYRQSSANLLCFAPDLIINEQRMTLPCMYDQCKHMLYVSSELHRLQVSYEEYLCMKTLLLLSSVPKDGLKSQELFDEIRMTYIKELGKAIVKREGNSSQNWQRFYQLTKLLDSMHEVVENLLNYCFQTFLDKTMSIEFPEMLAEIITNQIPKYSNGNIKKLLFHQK

[4] = molecular target: Glucocorticoid receptor (Homo sapiens) (UniProt P04150); experiment: GR-EFC Redistribution (AID 451; calls by dose curve; also: potency is read from the fitted curve at half-maximal effect); conditions: CHO-K1 GR-EFC translocation, beta-gal luminescence, 2 h
Method in brief: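 Translocation of GR-ED fusion to nuclear EA restores b-gal, read by luminescence after 1 h room-temperature detection. Engineered CHO-K1 biosensor cells, 1,000/well, exposed 2 h at 37 C to titrations up to 46 uM final.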

[5] = molecular target: Mitogen-activated protein kinase 10 (Mus musculus) (UniProt Q61831); experiment: JNK3 AlphaScreen Assay (AID 530; active = well fitted curve in either direction with a large enough effect, not every such curve was filed as active;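 also: kinase came from lysate of stimulated human HepG2 cells; signal reports phosphorylation of biotinylated GST-cJun 1-79 at Ser73 with 10 µM ATP; % is scaled to controls: 0 for no effect and ±100 for the full control effect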)
Method in brief: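 Room-temperature AlphaScreen kinase assay; pre-activated HepG2 lysate as JNK3 source, biotin-GST-cJun(1-79) substrate, 10 uM ATP, compound 15 min preincubation.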

[6] = molecular target: 3',5'-cyclic-AMP phosphodiesterase 4B (Homo sapiens) (UniProt Q07343); experiment: qHTS Assay for Inhibitors of PDE-IV (AID 607; active = well fitted activation curve with a large enough effect in the main read-out, with a control signal flat, not every such curve was filed as active; also: % of control where 0% means no effect)
Sequence of 3',5'-cyclic-AMP phosphodiesterase 4B (Homo sapiens) (Q07343 whole entry, looked up): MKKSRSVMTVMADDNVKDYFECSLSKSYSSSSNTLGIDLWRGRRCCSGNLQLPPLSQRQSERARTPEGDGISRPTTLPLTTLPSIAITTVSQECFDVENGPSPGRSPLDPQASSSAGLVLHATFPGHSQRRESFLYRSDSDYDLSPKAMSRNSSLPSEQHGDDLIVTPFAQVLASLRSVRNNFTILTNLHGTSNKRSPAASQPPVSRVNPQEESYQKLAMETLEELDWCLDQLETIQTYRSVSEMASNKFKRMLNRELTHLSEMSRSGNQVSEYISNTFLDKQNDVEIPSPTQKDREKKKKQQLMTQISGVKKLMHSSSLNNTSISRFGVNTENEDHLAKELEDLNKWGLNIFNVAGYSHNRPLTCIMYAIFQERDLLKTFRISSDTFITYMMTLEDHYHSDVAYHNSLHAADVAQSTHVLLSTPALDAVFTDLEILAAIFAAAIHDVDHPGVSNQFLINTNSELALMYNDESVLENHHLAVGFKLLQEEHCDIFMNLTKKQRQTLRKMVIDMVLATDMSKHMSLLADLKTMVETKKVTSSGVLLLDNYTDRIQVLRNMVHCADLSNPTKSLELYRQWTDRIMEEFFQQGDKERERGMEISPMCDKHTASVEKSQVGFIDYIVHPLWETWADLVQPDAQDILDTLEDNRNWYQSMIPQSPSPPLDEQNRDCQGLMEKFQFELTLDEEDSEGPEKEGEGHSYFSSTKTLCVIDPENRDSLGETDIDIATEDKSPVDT
Method in brief: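 Cell-based read-out of cAMP via a modified cyclic nucleotide-gated channel and membrane potential dye (535/590 nm) in HEK293 cells expressing PDE4 endogenously. Compounds tested up to 22.9 uM final; 100 uM RO 20-1724 reference.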

[7] = molecular target: Guanine nucleotide-binding protein G(i) subunit alpha-1 (Homo sapiens) (UniProt P63096); experiment: qHTS Assay for Inhibitors of RGS12 GoLoco Motif Activity (Green Fluorophore) (AID 879);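 also: 0% = labeled peptide with Gαi1 and full inhibition = labeled peptide alone without protein; negative values mean loss of peptide binding seen as reduced polarization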
Sequence of Guanine nucleotide-binding protein G(i) subunit alpha-1 (Homo sapiens) (P63096 whole entry, looked up): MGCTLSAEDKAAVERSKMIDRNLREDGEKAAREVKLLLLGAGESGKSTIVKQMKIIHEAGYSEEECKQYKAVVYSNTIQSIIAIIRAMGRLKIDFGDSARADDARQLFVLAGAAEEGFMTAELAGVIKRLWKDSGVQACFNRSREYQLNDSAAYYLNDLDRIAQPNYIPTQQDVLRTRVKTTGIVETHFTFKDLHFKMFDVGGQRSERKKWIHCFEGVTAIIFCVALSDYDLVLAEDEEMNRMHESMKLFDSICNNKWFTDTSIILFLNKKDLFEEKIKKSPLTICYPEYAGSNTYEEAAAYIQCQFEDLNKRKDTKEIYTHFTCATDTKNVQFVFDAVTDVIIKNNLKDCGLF
Method in brief: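 Fluorescence polarization assay: 50 nM Gαi1 with 10 nM FITC-labeled RGS12 GoLoco peptide in 10 mM Tris pH 7.5, 150 mM NaCl, 0.1 mM GDP, 0.05% NP40, 10 min at room temperature with compound.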

[8] = molecular target: Cytochrome P450 2C9 (Homo sapiens) (UniProt P11712); experiment: qHTS Assay for Inhibitors and Substrates of Cytochrome P450 2C9 (AID 883); also: % is scaled to controls: 0 for no effect and ±100 for the full control effect; nearly all actives have a fitted effect of over 60% in size
Sequence of Cytochrome P450 2C9 (Homo sapiens) (P11712 whole entry, looked up): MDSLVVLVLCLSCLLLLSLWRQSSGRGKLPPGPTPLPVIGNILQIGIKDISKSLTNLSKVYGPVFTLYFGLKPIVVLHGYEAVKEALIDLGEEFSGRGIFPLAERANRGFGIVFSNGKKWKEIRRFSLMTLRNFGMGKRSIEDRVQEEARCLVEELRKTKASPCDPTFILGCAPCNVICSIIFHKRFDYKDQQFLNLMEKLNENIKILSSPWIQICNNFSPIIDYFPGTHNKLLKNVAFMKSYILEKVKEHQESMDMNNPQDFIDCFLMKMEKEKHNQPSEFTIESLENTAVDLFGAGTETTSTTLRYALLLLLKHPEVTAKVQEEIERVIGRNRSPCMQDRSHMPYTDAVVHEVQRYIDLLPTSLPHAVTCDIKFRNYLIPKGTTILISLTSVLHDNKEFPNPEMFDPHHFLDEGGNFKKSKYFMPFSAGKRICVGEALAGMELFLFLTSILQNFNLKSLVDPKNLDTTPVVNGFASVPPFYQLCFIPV
Method in brief: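 Turnover of Luciferin-H (100uM, KM) by 10nM human CYP2C9 was measured over 60 min at 37C with NADPH regeneration; inhibitors and some substrates reduce luminescence. Data normalized to sulphaphenazole 57uM.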

[9] = molecular target: Cytochrome P450 2D6 (Homo sapiens) (UniProt P10635); experiment: qHTS Assay for Inhibitors and Substrates of Cytochrome P450 2D6 (AID 891);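 also: luciferin methyl ether substrate demethylated by CYP2D6 with NADPH regeneration; % is scaled to controls: 0 for no effect and ±100 for the full control effect; nearly all actives have a fitted effect of over 60% in size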
Sequence of Cytochrome P450 2D6 (Homo sapiens) (P10635 whole entry, looked up): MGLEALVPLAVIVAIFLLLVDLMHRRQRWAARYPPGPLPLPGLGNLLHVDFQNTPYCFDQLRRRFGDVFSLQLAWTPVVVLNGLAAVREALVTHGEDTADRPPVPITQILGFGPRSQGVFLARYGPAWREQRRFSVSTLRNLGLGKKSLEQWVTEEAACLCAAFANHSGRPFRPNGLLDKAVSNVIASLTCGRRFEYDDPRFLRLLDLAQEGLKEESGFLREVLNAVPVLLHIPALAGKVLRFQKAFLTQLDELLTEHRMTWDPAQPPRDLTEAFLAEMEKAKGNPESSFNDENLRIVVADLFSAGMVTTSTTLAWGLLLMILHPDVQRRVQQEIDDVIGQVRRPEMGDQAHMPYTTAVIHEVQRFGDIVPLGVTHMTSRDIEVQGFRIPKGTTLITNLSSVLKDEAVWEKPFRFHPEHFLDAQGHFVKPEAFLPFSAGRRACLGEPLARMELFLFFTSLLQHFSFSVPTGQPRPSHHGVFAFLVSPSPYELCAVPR
Method in brief: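 Human CYP2D6 (5 nM) with 30 uM Luciferin-ME EGE (at Km) in 100 mM KPO4, compound preincubated 10 min, then NADPH regeneration system for 60 min at room temperature. Luciferin read by luminescence; normalized to 1.43 uM quinidine.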

[10] = molecular target: Cytochrome P450 2C19 (Homo sapiens) (UniProt P33261); experiment: qHTS Assay for Inhibitors and Substrates of Cytochrome P450 2C19 (AID 899); also: % is scaled to controls: 0 for no effect and ±100 for the full control effect; nearly all actives have a fitted effect of over 60% in size
Sequence of Cytochrome P450 2C19 (Homo sapiens) (P33261 whole entry, looked up): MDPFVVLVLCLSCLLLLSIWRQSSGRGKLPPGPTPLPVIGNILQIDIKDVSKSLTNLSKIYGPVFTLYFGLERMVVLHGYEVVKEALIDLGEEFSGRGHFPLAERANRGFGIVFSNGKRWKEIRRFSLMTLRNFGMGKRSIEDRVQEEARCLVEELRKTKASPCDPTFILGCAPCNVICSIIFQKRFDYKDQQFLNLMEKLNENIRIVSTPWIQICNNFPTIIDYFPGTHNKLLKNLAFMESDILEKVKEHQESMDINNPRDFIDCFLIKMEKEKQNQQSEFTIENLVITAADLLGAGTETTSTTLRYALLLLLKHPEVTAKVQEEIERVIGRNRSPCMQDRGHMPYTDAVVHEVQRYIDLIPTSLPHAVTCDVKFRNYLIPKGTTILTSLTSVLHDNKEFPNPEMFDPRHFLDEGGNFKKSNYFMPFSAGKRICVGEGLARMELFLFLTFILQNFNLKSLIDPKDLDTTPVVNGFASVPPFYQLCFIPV
Method in brief: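 Reactions contain 5nM enzyme, 10uM Luciferin-H EGE (KM) and 50mM KPO4; compound preincubates 10 min at 37C, NADPH regeneration starts turnover for 60 min. Luminescence after detection reagent gives activity.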

[11] = qHTS Assay for Identification of Small Molecule Agonists for Thrombopoietin (TPO) Signaling Pathway (AID 917); also: % is scaled to controls: 0 for no effect and ±100 for the full control effect
Method in brief: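 Luminescence from a Glycoprotein IIb promoter–driven luciferase reporter served as read-out in murine Ba/F3 cells carrying the human TPO receptor. Cells, deprived of IL-3 overnight, received compounds with 26 pM TPO and were incubated 24 hrs at 37 C.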

[12] = molecular target: Muscarinic acetylcholine receptor M1 (Rattus norvegicus) (UniProt P08482); experiment: qHTS Assay for Antagonists of Acetylcholine Muscarinic M1 Receptor: Kinetic Measurement of Intracellular Calcium Response (AID 943);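 also: Fluo-4 calcium signal as peak divided by basal fluorescence over 4 min; nearly all actives have a fitted effect of over 75% in size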
Sequence of Muscarinic acetylcholine receptor M1 (Rattus norvegicus) (P08482 whole entry, looked up): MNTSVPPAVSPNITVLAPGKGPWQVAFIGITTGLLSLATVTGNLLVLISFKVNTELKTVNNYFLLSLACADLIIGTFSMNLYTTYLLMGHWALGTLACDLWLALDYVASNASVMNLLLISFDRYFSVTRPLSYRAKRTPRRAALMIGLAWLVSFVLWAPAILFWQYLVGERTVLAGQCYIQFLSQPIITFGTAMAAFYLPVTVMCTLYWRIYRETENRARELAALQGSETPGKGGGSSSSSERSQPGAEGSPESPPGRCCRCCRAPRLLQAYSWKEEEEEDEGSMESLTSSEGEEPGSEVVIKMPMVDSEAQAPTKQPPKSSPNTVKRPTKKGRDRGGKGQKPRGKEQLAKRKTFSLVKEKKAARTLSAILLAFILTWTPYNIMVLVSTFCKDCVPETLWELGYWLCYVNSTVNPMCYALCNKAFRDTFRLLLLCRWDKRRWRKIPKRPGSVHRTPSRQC
Method in brief: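 CHO cells stably expressing rat M1 were loaded with no-wash Fluo-4 dye for 1 h at 37C, pre-incubated 10 min with compound, then challenged with EC80 carbachol (100 nM final); kinetic calcium read 4 min, peak/basal ratio.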

[13] = molecular target: Muscarinic acetylcholine receptor M1 (Rattus norvegicus) (UniProt P08482); experiment: qHTS Assay for Antagonists of Acetylcholine Muscarinic M1 Receptor: Measurement of IP-One Response (AID 944); also: nearly all actives have a fitted effect of over 75% in size
Method in brief: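 CHO cells expressing rat M1 receptor, recovered overnight, were pre-incubated 10 min with compound, then stimulated 30 min with carbachol at EC80 (200 nM) in LiCl-containing buffer, pH 7.4. IP1 accumulation was read by HTRF (620/665 nm).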

[14] = molecular target: Pyruvate kinase (Leishmania mexicana) (UniProt Q27686); experiment: qHTS Validation Assay for Inhibitors of Leishmania Mexicana Pyruvate Kinase (AID 945);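 also: 0% = DMSO only neutral control wells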
Method in brief: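 The enzyme is a highly purified E451W mutant of LmPYK used at 0.2 nM. It converts 0.5 mM PEP and 0.1 mM ADP over 1 h at room temperature; product ATP is quantified by luciferase luminescence relative to DMSO controls.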

[15] = molecular target: Alpha-galactosidase (Coffea arabica) (UniProt Q42656); experiment: Counterscreen for Glucocerebrosidase Inhibitors: qHTS Assay for Coffee Bean alpha-Galactosidase at pH 4.5 (AID 957);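 also: plate controls were enzyme alone for no effect and no enzyme for full effect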
Sequence of Alpha-galactosidase (Coffea arabica) (Q42656 whole entry, looked up): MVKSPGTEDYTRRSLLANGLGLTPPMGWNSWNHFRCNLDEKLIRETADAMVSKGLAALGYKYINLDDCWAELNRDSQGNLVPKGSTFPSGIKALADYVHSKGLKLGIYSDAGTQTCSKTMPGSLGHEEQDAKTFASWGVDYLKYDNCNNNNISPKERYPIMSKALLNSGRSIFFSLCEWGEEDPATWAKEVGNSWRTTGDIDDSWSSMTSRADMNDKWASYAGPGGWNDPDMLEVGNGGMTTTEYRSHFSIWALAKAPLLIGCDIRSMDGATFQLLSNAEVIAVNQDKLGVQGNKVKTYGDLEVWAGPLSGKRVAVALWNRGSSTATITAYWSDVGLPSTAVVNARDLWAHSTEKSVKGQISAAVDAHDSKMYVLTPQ
Method in brief: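 Green coffee bean enzyme (2 nM final) was incubated with compounds (0.7 nM to 77 uM) and 4-methylumbelliferyl alpha-D-galactopyranoside (80 uM final) in 50 mM citric acid, 0.005% Tween-20, pH 4.5, 20 min at room temperature; AC50 from Hill fits.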

[16] = molecular target: Alpha-galactosidase A (Homo sapiens) (UniProt P06280); experiment: Counterscreen for Glucocerebrosidase Inhibitors: qHTS Assay for Human alpha-Galactosidase at pH 4.5 (AID 992); also: 0% is about no effect
Method in brief: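 Quantitative HTS: compounds tested from 0.7 nM up to 77 uM against 2 nM enzyme with 80 uM 4-MU alpha-D-galactopyranoside. The 20 min room-temperature reaction is stopped with 1M NaOH/1M glycine, pH 10.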

[17] = molecular target: Alpha-galactosidase (Coffea arabica) (UniProt Q42656); experiment: Counterscreen for Glucocerebrosidase Inhibitors: qHTS Assay for Coffee Bean alpha-Galactosidase at pH 5.9 (AID 998);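 also: plate controls were uninhibited enzyme for no effect and no-enzyme basal signal for full effect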
Method in brief: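 Compounds were titrated from 0.7 nM to 77 uM against green coffee bean alpha-galactosidase (2 nM) using 80 uM fluorogenic 4-methylumbelliferyl substrate. After 20 min at room temperature, reactions were stopped at pH 10 and read by fluorescence.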

[18] = Validation of Assay for Modulators of Lamin A Splicing (AID 1459; active = well fitted curve in the direction sought with a large enough effect in the signal ratio; the % refers to the signal ratio;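 also: cells exposed to compound for two days before reading; 0% is about no effect; ratio rise marks activators and ratio drop marks inhibitors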)
Method in brief: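 HeLa S3 lamin A-EGFP/DsRed2 stable clone, 600 cells/well, Opti-MEM 2% FBS; compounds by pin tool; 48 hrs, 37 °C/5% CO2; Acumen 488 nm scan, objects 10-100 um; GFP/RFP intensity ratio.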

[19] = qHTS Assay for Lipid Storage Modulators (AID 1519; calls by dose curve); conditions: Drosophila S3 cells, BODIPY lipid droplet/cell ratio, laser cytometry, cells loaded with oleic acid
Method in brief: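 Cells seeded at 5,000 per well were treated with compounds over a concentration series and loaded with oleic acid (400 uM, as added). Lipid droplet fluorescence (488 nm excitation, 500-530 nm channel) was read by laser-scanning cytometry and normalized to 20 uM Triacsin C.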

[20] = molecular target: DNA repair nuclease/redox regulator APEX1 (Homo sapiens) (UniProt P27695); experiment: qHTS Validation Assay for Inhibitors of the Human Apurinic/apyrimidinic Endonuclease 1 (APE1) (AID 1705;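 also: TAMRA fluorescence gain over two minutes as APE1 cuts a quenched THF abasic duplex; % is scaled to controls: 0 for no effect and ±100 for the full control effect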)
Method in brief: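 qHTS, 1536-well. APE1 + cpd 15 min RT → 50 nM TAMRA/BHQ-2 THF-abasic dsDNA substrate → kinetic fluorescence, 3 reads/60 s; delta(read3−read1) = reaction progress. No-enzyme buffer = negative control.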

[21] = Counterscreen for APE1 Inhibitors: Fluorescent Dye Displacement Validation Assay (AID 1707);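 also: plate controls were ThO with dsDNA and no compound for no effect and ThO without dsDNA for full effect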
Method in brief: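 Compounds are scored by their ability to displace Thiazole Orange (250 nM) from a 50 nM TAMRA-tagged duplex bearing a tetrahydrofuran abasic site. Buffer is 50 mM Tris-HCl pH7.5, 50mM NaCl, 2 mM MgCl2, 0.01% Tween-20.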

N[C@H](CCCCCP(=O)(O)O)C(=O)O
-15.1%: max response ([19]; measured here: lipid channel max response)
-11.8%: max response ([19]; measured here: cell count channel max response)
inactive: Potency [1] | activity change, negative = inhibition [2] 7.92% and -0.366% | Potency [3] > 46 µM | Potency [4] > 46 µM | outcome [5] | Potency [6] | outcome [7] | Potency [8] | Potency [9] | Potency [10] | outcome [11] | Potency [12] | Potency [13] | outcome [14] | outcome [15] | outcome [16] | outcome [17] | outcome [18] | activity change, negative = inhibition ([19]; at 57.5 µM (top of the series)) -3.15% | Potency [20] | Potency [21]
